# Screening data as filed in PubChem BioAssay.
# A selection: hits, their analogues and other compounds. The true share with any hit is near 3%.
# TexasRed fluor: Texas Red fluorescence interference in TRb-SRC2 counter-screen; hit rate 0.29% among 280,000; TRb/SRC2 Texas Red total fluorescence interference; Potency, µM (titrated, usually from 106 µM); AID 1479; active = well fitted curve in either direction with a large enough effect; inconclusive = small, poorly fitted or top-dose-only effect
#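 Human TRb ligand-binding domain at 0.6 uM with 20 nM Texas Red SRC2 peptide in Tris buffer containing 1 uM T3 and 5% DMSO, incubated with compound 5 h at ambient temperature. Total fluorescence (555/632 nm) calculated as parallel + 2 × perpendicular.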
# Tau fluor cs: counter-screen for tau fibril formation inhibitors. Potency, µM (series often up to 57.7 µM). hit rate 0.93% among 280,000. AID 1463. tau K18 P301L Alexa594 fluorescence, heparin fibrillization; also: nearly all actives have a fitted effect of over 55% in size
#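 Human tau K18 P301L (15 uM unlabeled, 0.24 uM Alexa 594-labeled) in 100 mM sodium acetate pH 7 with 20 uM heparin, 6 hr at 37 C. ThT 30 uM added, 1 hr ambient; Alexa 594 FP and total fluorescence read at 555/632 nm.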
# Tau ThT inhib: inhibitors of human tau fibril formation, thioflavin T binding; recombinant tau K18 P301L (four-repeat tau fragment), heparin-induced fibrillization, ThT fluorescence; Potency, µM (highest dose often 57.4 µM), actives largely listed as inhibitors; AID 1460; hit rate 2.1% among 270,000; also: nearly all actives have a fitted effect of over 55% in size
# Target sequence (P10636 561-689 P618L limits assumed): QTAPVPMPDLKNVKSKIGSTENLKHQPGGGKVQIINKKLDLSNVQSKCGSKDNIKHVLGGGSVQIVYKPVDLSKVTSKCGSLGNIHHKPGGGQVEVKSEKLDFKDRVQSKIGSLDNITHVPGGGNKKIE
#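 In this qHTS, human K18 P301L tau is incubated with compound and heparin for 6 hr at 37 C, and Thioflavin T fluorescence then reports fibril load.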
# TRb-SRC2 inh: TRbeta-SRC2 interaction inhibition. TRbeta-SRC2 peptide binding, fluorescence polarization; receptor liganded with 1 µM T3. P10828. Potency, µM (titrated, usually from 106 µM), usual class: inhibitors. hit rate 0.065% among 280,000; also: nearly all actives have a fitted effect of over 50% in size
# Target sequence (P10828 whole entry, looked up): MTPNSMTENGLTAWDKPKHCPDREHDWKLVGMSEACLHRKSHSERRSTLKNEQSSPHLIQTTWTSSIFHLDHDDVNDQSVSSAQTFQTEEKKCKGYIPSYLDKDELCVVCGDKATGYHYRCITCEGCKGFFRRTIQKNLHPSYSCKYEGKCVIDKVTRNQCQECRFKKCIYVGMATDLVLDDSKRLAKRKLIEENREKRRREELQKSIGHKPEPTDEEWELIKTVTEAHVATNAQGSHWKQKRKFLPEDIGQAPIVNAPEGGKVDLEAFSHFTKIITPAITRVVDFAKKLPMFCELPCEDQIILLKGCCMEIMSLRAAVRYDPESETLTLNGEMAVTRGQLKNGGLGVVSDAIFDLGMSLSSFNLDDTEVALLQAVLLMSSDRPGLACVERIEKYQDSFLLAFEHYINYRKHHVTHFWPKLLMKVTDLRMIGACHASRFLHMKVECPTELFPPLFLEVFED
#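 Polarization signal, normalized between peptide-alone and full complex controls, measured compound effects on T3-liganded human TRb LBD (0.6 uM) binding 20 nM Texas Red SRC2 peptide after 5 hr.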
# Tau FP inhib: inhibitors of human tau fibril formation; K18 P301L tau heparin fibrillization, Alexa594 FP, 6 h; P10636; hit rate 0.39% among 280,000; Potency, µM (titrated, usually from 57.7 µM), actives largely listed as inhibitors; also: nearly all actives have a fitted effect of over 55% in size
#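 Human tau K18 […] P301L fragment, 15 uM unlabeled plus 0.24 uM Alexa 594-labeled tau (final), with compound and 20 uM heparin in 100 mM sodium acetate pH 7; 6 hr at 37 C, then Alexa 594 FP read.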
# A number is an active result; i = inactive; ? = inconclusive; nt = not tested or not shown; [ ] = remark or other dose. Unless noted, calls follow the shape of the dose curve; as a rule, active = well fitted curve in the direction sought with a large enough effect; inconclusive = small, poorly fitted or top-dose-only effect, or another doubt; inactive = no such curve, though single readings can be large; an effect the other way counts as inactive or inconclusive.
SMILES,TexasRed fluor,Tau fluor cs,Tau ThT inhib,TRb-SRC2 inh,Tau FP inhib
COc1cccc(N2CCN(C(=O)C3Cc4ccccc4N3C(C)=O)CC2)c1 (configuration not stated),i,i,i,i,i
O=C(Nc1ccc(Cl)cn1)c1ccc(-c2cc(Cl)ccc2Cl)o1,i,?,7.94µM,i,?
Cc1cc(Cl)ccc1N=c1ssnc1Cl,i,i,14µM,i,22µM
O=C(/C=C/c1ccccc1)Nc1ncn[nH]1,i,i,10µM,i,?
Cc1cccc(NC(=O)Cn2c(=O)c3cccn3c3ccccc32)c1C,i,?,i,i,17.8µM
O=C(Nc1ccc(F)c(Cl)c1)C1CCN(c2ncccn2)CC1,i,i,i,i,i
CCC(=O)Nc1nc(CC(=O)Nc2ccccc2OC)cs1,i,i,i,i,i
CCN1C(=O)/C(=C/c2ccc(C)o2)N(C)C1=S,i,i,22.4µM,i,?
Cc1cc(C)nc(/N=c2/ssnc2Cl)c1,i,i,4µM,i,8.9µM
O=C(Nc1cccc(C(F)(F)F)c1)C1CCCN(S(=O)(=O)c2cccc3nsnc23)C1 (configuration not stated),i,?,i,i,i
CN=c1scc(C)n1/N=C/c1ccc(O)c(O)c1O,i,?,7.08µM,i,25.1µM
O=C(Cn1c(=O)n(Cc2ccco2)c(=O)c2oc3ccccc3c21)Nc1ccc(F)cc1F,i,i,i,i,i
CCOc1ccc(CNC(=O)Cn2ncc3c(=O)oc4ccc(C)cc4c32)cc1,i,i,i,i,i
S=C(Nc1ccc(Cl)cc1)Nc1cccc2cnccc12,i,?,25µM,i,?
CCOc1cc(CNc2ccc(N3CCCC3)cc2)cc(Cl)c1OC,i,?,3.55µM,i,7.08µM
O=C(CSc1ccccc1)NCc1ccc2c(c1)CCN2C(=O)c1ccc(Cl)cc1,?,i,i,i,i
CCOC(=O)c1ccc(CN(Cc2ccc(C)cc2)S(=O)(=O)c2ccc(NC(C)=O)cc2)cc1,i,?,i,i,11.2µM
COc1ccc2nc(Nc3nc4cc5c(cc4s3)OCO5)sc2c1,i,7.9µM[quencher],2.8µM,i,i
Cc1ccc2c(=O)c(C(=O)c3cccc(Cl)c3)cn(CC(=O)Nc3ccc4c(c3)OCCO4)c2n1,i,?,i,i,i
c1ccc(CNCCNCc2ccccc2)cc1,i,nt,nt,i,nt
CCN1c2ccccc2N(C)C1(C)c1ccccc1 (configuration not stated),45µM[fluorescent],?,4.5µM,?,16µM
O=C(OCC1OC(OC(=O)c2cc(O)c(O)c(OC(=O)c3cc(O)c(O)c(O)c3)c2)[C@@H](OC(=O)c2cc(O)c(O)c(OC(=O)c3cc(O)c(O)c(O)c3)c2)C(OC(=O)c2cc(O)c(O)c(OC(=O)c3cc(O)c(O)c(O)c3)c2)C1OC(=O)c1cc(O)c(O)c(OC(=O)c2cc(O)c(O)c(O)c2)c1)c1cc(O)c(O)c(OC(=O)c2cc(O)c(O)c(O)c2)c1 (some centres not stated),15.8µM[quencher],0.501µM[quencher],1.26µM,?,?
O=C(CCCN1C(=O)/C(=C\c2cccs2)SC1=S)Nc1cccc(C(=O)O)c1,i,i,?,i,i
CCOc1cccc2sc(N(CCN(CC)CC)C(=O)c3ccco3)nc12,14.1µM[quencher],i,i,i,i
CCC1CCCCN1CCCNC(=O)c1c(O)nc2c(C)cccn2c1=O (configuration not stated),i,i,i,i,i
SMILES,TexasRed fluor,Tau fluor cs,Tau ThT inhib,TRb-SRC2 inh,Tau FP inhib
CCNc1ccc(Br)cc(C(=O)/C=C/c2ccc(Cl)cc2)c1=O,i,?,14µM,i,?
COc1ccc(-c2cc(C(F)(F)F)c3c(=O)n(-c4ccccc4)[nH]c3n2)cc1,i,?,8.91µM,i,i
C/C(=N\Nc1nnc2c3ccccc3n(C)c2n1)c1ccc(C)o1,i,i,14µM,i,i
COc1cccc(N=Nc2c(N)[nH]n3c(=O)c4c(nc23)CCCC4)c1,i,?,1.4µM,i,i
COc1ccccc1C(=O)NC(=S)/C=C1/N(C)c2ccccc2C1(C)C,i,i,i,i,i
CCc1ccc(CNC(=O)c2cnc3sc4cc(OC)ccc4n3c2=O)cc1,i,i,i,i,i
Cc1cc(N)n2ncc(-c3ccc(Cl)cc3)c2n1,i,14µM[quencher],?,i,?
CN1/C(=C\C=C(/C#N)C(=O)Nc2ccc(Cl)cc2)C(C)(C)c2ccccc21,i,i,?,i,i
Cc1cc(O)c(C(C)C)cc1N=Cc1ccccc1O,i,?,3.5µM,?,8.9µM
COC(=O)c1cnn2c(C)c(Cc3c(C)cc(C)cc3C)c(C)nc12,i,i,?,i,i
CC1=Nc2ccccc2/C1=C\c1sc(Nc2ccc(C)cc2)nc1O,i,11µM[quencher],7.9µM,i,?
COc1ccc(O)c(-c2cc(-c3cccc(Br)c3)n[nH]2)c1,i,14µM[quencher],?,i,i
CCc1cccc2c(C(=O)CSc3nncn3-c3ccccc3OC)c[nH]c12,89µM[quencher],i,i,i,i
Cc1ccc(NC(=O)N2CCc3cc(S(=O)(=O)N4CCC(C)CC4)ccc32)cc1F,28µM[quencher],i,i,i,?
COc1ccc(CCNC(=O)c2cc3n(n2)CCCN(Cc2ccc(C)cc2)C3=O)cc1OC,i,i,i,i,i
S=C(Nc1ccc2cn[nH]c2c1)Nc1ccc(Cl)cc1Cl,i,?,16µM,i,i
O=[N+]([O-])c1ccc(O)c(Nc2ncnc3ccccc23)c1,i,i,i,i,i
O=C(Nc1ccc(F)cc1)c1cccnc1NCCc1ccccc1,i,?,i,i,12.6µM
O=C(Nc1cccc(Cl)c1)C1=Cc2cc(Cl)ccc2OC1,i,?,i,i,?
COc1ccccc1NC(=O)CC1C(=O)NCCN1C(=O)Nc1ccccc1 (configuration not stated),i,i,i,i,i
O=C(O)c1cccc(Cn2c(Cl)c(/C=N/NC(=O)c3ccc(O)cc3)sc2=O)c1,i,i,nt,i,i
CN1c2ccccc2N(C)C1(C)c1ccccc1,i,i,i,i,i
CN=c1scc(C)n1/N=C/c1cc(Br)c(O)c(OC)c1,i,?,12.6µM,i,i
C#Cc1cccc(Nc2ncnc3cc(OC)c(OC)cc23)c1,i,i,?,i,?
O=C(C[n+]1ccc(C(=O)N/N=C/c2ccc(Cl)cc2Cl)cc1)c1ccccc1,i,?,16µM,i,i
COC(CNC(=O)c1ccc(N2CCc3ccccc32)c([N+](=O)[O-])c1)OC,i,?,?,i,i
